aSyn 5UTR act = Activators working through SNCA 5'UTR binding (MLPCN) | activity score, % (tested at 7.5 µM), hits read low | alpha-synuclein 5'UTR reporter, activators screen | AID 1814 | hit rate 7.1% among 300,000; in the data active = activity score below about -60%
* hit, by the source's call. Only a sample is shown.

SMILES	aSyn 5UTR act
CN(C)c1ccc(CC(=O)c2nc3ccccc3s2)cc1	-125*
Cc1ccc(C)n1-n1c(C)nc2sc(-c3ccccc3)cc2c1=O	-105*
O=C(Cc1ccc(O)cc1)NC1CCCCCC1	-119*
Cn1c(/C(C#N)=C(\O)c2ccc(Cl)s2)nc2ccccc21	-80*
COc1cc(O)cc(O)c1C(=O)/C=C/c1ccccc1	-140*
S=C(NNc1ccc2ccccc2c1)NC1CCCCC1	-217*
O=C(Cn1cnc2ccccc2c1=O)c1ccc2ccccc2c1	-140*
CCOC(=O)/C(C#N)=C/c1c(N2CCN(c3ccccc3)CC2)nc2ccccn2c1=O	-62*
O=C(O)c1cnn(-c2nc(-c3ccc(Br)cc3)cs2)c1C(F)(F)F	-96*
CC(=O)N/C(N)=N/c1nc2cc([N+](=O)[O-])ccc2o1	-97*
Cc1ccc(N=Cc2cc(C)n(C3CCCC3)c2C)cc1	-155*
Cc1ccc(OCC(=O)Nc2ccccc2F)cc1	-72*
Cc1ccc(N=C/C(C(=O)C(F)(F)F)=C(\O)c2cccs2)cc1	-89*
O=C(Nc1ccc(Br)cc1)Nc1ccccc1F	-232*
COc1cccc(NC(=O)C(=O)NCCC2CCCCN2S(=O)(=O)c2ccccc2)c1 (stereo not given)	-158*
O=C1/C(=C/c2cccnc2)Oc2cc(OS(=O)(=O)c3ccccc3)ccc21	-82*
COC(=O)c1ccc(COC(=O)c2cccnc2Cl)cc1	-68*
CCOC(=O)CC(NC(=O)c1cc2cccc(OC)c2oc1=O)c1ccc(OC)cc1 (stereo not given)	-70*
O=C(Nc1ccc2c(c1)CCC2)Nc1ccccc1Cl	-110*
Cc1ccccc1C(=O)N1CCN(c2ccc(NC(=O)c3ccc([N+](=O)[O-])o3)cc2)CC1	-168*
COc1ccc(NC(=O)Nc2nnc(-c3cccs3)s2)cc1	-113*
CC(C)(CNC(=O)c1ccc(-c2ccccc2Cl)o1)N1CCOCC1	-124*
CN1CCc2c(sc(NC(=O)c3ccc([N+](=O)[O-])o3)c2C(N)=O)C1	86
Cc1ccc(OCC(=O)Nc2cccc(C)n2)c(C)c1	-137*
CC1=CC(=C2C(=O)c3ccccc3C2=O)C=C(C)N1Cc1ccco1	-217*
SMILES	aSyn 5UTR act
O=C(NCC1CCCO1)c1cc(-c2ccc(F)cc2)no1 (stereo not given)	-264*
O=C(Nc1ccccc1Cl)c1ccc2nc(N3CCOCC3)sc2c1	-99*
COc1ccc(-n2ncc3c(NCc4cccnc4)ncnc32)cc1	-149*
COCCCNC(=O)Nc1ccc(Br)cc1Cl	-72*
Cc1ccc(-c2csc(NC(=O)C[n+]3cc(-c4ccccc4)n4c3CCC4)n2)cc1	-117*
CCOc1ccc(NC(=O)CCC(=O)NNC(=O)COc2ccc(C)cc2Br)cc1	-77*
O=C(Nc1ccccc1F)Nc1ccccc1Br	-106*
COc1ccc(-c2noc(C3CCCN(C(=O)Nc4ccccc4)C3)n2)cc1 (stereo not given)	-102*
CC(C)CNc1nc(N)c([N+](=O)[O-])c(NCc2ccccc2)n1	77
COc1ccc(C2=Nn3c(nnc3-c3ccc(OC)cc3)SC2)cc1	100
CCc1ccc(/C=C2\SC(=S)N(CCC(=O)NC3=NCCS3)C2=O)cc1	89
CCOc1ccc2c(c1)c(N=Nc1cccc(C(=O)O)c1)c(O)n2C	-179*
O=C(/C=C/c1ccc(O)c(O)c1)NC(=O)c1ccccc1O	-145*
O=[N+]([O-])c1cc(S(=O)(=O)NCCN2CCOCC2)ccc1Sc1nnnn1-c1ccccc1	-96*
COc1ccc2nc(SCC(=O)Nc3ccc4c(c3)OCCO4)[nH]c2c1	-63*
Cc1cc2nc(-c3ccc(SCC(=O)Nc4ccc(S(=O)(=O)N5CCCC5)cc4)nc3)[nH]c2cc1C	-147*
COCC(=O)Nc1c(C(=O)Nc2cccc(OC)c2)oc2ccccc12	-218*
C(#Cc1ccc2c(c1)COc1c3ccccc3nn1-2)c1ccccc1	-208*
CCOC(=O)c1c(C)[nH]c2c1cc(O)c1ccccc12	-189*
COc1ccc(C2=C(C=O)Cc3ccccc3O2)cc1	98
COc1cc(C)ccc1OCc1cc(C(=O)N2CCN(C)C[C@@H]2c2ccccc2)no1	-139*
COc1ccc(-c2nn(-c3ccccc3)cc2N)cc1	-167*
O=C1c2ccccc2C(O)N1c1ccc(Cl)cc1 (stereo not given)	-67*
Nc1ccc(C(=O)c2ccc3c(c2)OCCO3)cc1N	-166*
O=C(NC1CCCCC1)c1cc(-c2ccc(O)cc2)on1	-153*
SMILES	aSyn 5UTR act
O=C(Nc1cccnc1)c1cc2c(s1)-c1ccccc1OC2	-126*
Cc1cccc2sc(NNC(=O)c3ccc(S(=O)(=O)N4CCCC(C)C4)cc3)nc12 (stereo not given)	78
CN(C)c1ccc(NC(=O)c2ccc(N3CCOCC3)nc2)cc1	-62*
CCOC(=O)C1=C(CSc2nc(-c3ccccc3)ccc2C#N)OC(N)=C(C#N)C1c1cccnc1 (stereo not given)	-84*
CC(/C=C/c1ccco1)=N\NC(=O)CNc1ccc2ccccc2c1	-70*
CCS(=O)(=O)Nc1cc(-c2nc3cccnc3s2)ccc1C	-123*
Oc1[nH]c2ccccc2c1N=Nc1ccc(F)cc1	-171*
COc1ccc(C2=NOC(C(=O)NCC(C)C)C2)cc1 (stereo not given)	-107*
CN1C(=C2C(=O)OC(C)(C)OC2=O)Sc2ccccc21	-79*
COc1ccc(-c2cc3c(nn2)-c2ccccc2C3=O)cc1	98
Cn1c(O)c(N=NC(=S)Nc2ccccc2F)c2cc(S(=O)(=O)N3CCOCC3)ccc21	95
CC(=O)Nc1cccc(/C(C)=N/NC(=O)c2ccc3c(c2)OCO3)c1	-78*
CCOC(=O)c1ccc(CSc2nnc(N)s2)cc1	-74*
CCc1ccc(C(=O)COC(=O)c2n[nH]c3ccccc23)cc1	-129*
C/C(=N\NC(=O)c1cccs1)C(C)(C)C	-94*
CCc1ccc(C2CC(c3ccco3)=NN2S(C)(=O)=O)cc1 (stereo not given)	-89*
CCCc1ccc2oc(C(=O)N3CCC(O)CC3)c(C)c2c1	-89*
CC(=O)c1ccc(OCc2cc(C(=O)NC3CCCCC3)no2)cc1	-81*
Cn1cccc1C(=O)OCC(=O)Nc1ccc2c(c1)OCO2	-101*
COc1cccc(-c2nnc3sc(-c4ccccc4)nn23)c1	-69*
Cc1ccc(N/N=C/C=C/c2ccco2)cc1	-157*
CSC1=C(C#N)C(c2ccc(Cl)cc2)C2=C(CC(C)(C)CC2=O)N1 (stereo not given)	71
O=C(O)c1ccccc1C(=O)Nc1ccc(-c2csc(-c3ccccc3)n2)cc1	-64*
Cc1ccc(-c2nnc(-c3cccs3)o2)cc1	-93*
Cc1cccc2c(C(=O)N3CCN(c4ccccc4)CC3)cc(-c3ccncc3)nc12	94
SMILES	aSyn 5UTR act
COc1ccc(C2=NOC(C(=O)NCc3ccco3)C2)cc1 (stereo not given)	-77*
COc1cccc(C(=O)Nc2cccc(C(C)=O)c2)c1	-114*
Cc1nc2cc(NC(=O)N3c4ccccc4CC3C)ccc2o1 (stereo not given)	-104*
O=[N+]([O-])c1cc(C(F)(F)F)ccc1NCCOc1ccccc1	-124*
O=C(Nc1nccs1)c1cc2c(s1)CCCCC2	72
COc1cnc(-c2ccccn2)nc1N(C)C	99
Clc1ccc(-c2nnc(-c3ccccc3Cl)o2)cc1	-82*
O=C(c1ccccc1Oc1nnnn1-c1ccccc1)N1CCOCC1	-77*
COc1ccc(-c2ccc(SCC(=O)Nc3nnc(C)s3)nn2)cc1	-87*
O=C(Nc1ccc(Cl)cn1)Nc1ccccc1F	-153*
Cc1ccc(NC(=O)C2=C(O)c3sccc3N(C)S2(=O)=O)cc1	-101*
C=CCN(C(=O)CSC1=NC(=O)CN1C(C)=O)c1nc(C)c(-c2ccccc2)s1	-118*
O=C(NCc1ccco1)c1ccc(Oc2ccccc2)cc1	-87*

Screens: PubChem, Broad Institute
